The campaign covered roughly 53,000 compounds. About 900 (1.7%) showed an effect of 50% or more. Many of the other results were omitted from the sample, so strong results are more common in it than they were.

In the test the test system is Mycobacterium tuberculosis. Put plainly: Cornell - Phenotypic assay to identify agents that inhibit growth of Mycobacterium tuberculosis. Format: functional. Also noted: scale not given: direction of the effect not stated beside the values. The conditions noted are these: 10 mM as filed; unlikely as a test dose.
`CCc1cn[nH]c1C1CCN(c2cc(C)c3ccc(OC)cc3n2)CC1`: the “Percent Effect” value is given as 2.528%. Consider `CC(C)CN1Cc2c(C(=O)N(C)C)ncn2-c2ccccc2S1(=O)=O`, for which the “Percent Effect” value stood at -10.19%. For `O=C(CCCOCc1ccccc1)N1CCCC(c2ncc[nH]2)C1` (stereo not given) the value was 18.83%; for `O=C(O)C(F)(F)F.c1cnc(N2C[C@@H]3COC[C@]3(COCC3CCCC3)C2)nc1`, 53.05%; for `O=C(OCc1ccccc1)c1cccc(NC(=O)C2COCCO2)c1` (stereo not given), -2.465%. As for `Cn1nnc(NCc2ccc(-c3ccc(Br)cc3)o2)n1`, the “Percent Effect” value was 60.92%.

For the molecule `COCCn1ccc2c(NC(=O)c3n[nH]c4c3CCC4)cccc21`, the “Percent Effect” value amounted to 61.23%. For `CCc1cnc(CN(C)C2CCN(CC3CCN(C(C)=O)CC3)C2)o1` (stereo not given) the value was 6.622%; for `CN(CC(O)C1CC1)C(=O)Nc1cc(F)cc(Br)c1` (stereo not given), 5.584%; for `Cn1ncc2c1CCCN(C(=O)C1CCCC1)C2`, 10.97%. In the case of `CN(C)c1cccc(CNC(=O)Nc2ccc3[nH]nnc3c2)n1`, the “Percent Effect” value is listed as 45.79%. The value for `O=C(Nc1ccccc1OCCc1ccccn1)NC1CCOCC1` was -20.67%; that for `O=C(C1CC1)N(Cc1ccc2cc[nH]c2c1)C1CC1` was 42.2%; that for `Cc1cc(-n2cncn2)n2ncnc2n1` was 64.26%. Take `O=C(c1cccc(-n2cnnc2)c1)N1C[C@@H](O)[C@H](N2CCOCC2)C1`: the “Percent Effect” value was 40.33%. The value for `Cc1cccc(NC2CCN(C(=O)Nc3cn[nH]c3)CC2)n1` was 5.834%; that for `O=C(O)C(F)(F)F.O=S(=O)(NCC1COCc2c(-c3ccncc3)nnn2C1)C1CC1` (stereo not given) was 13.64%. For the molecule `Cc1cc(NCc2cccc(C#N)c2)ccc1Br`, the “Percent Effect” value was found to be 50.78%. The value for `CCS(=O)(=O)Nc1cnn(Cc2cccc(Cl)c2)c1` was -14.58%. `O=C1CCC2(CCN(Cc3ccsc3)CC2)N1Cc1ccccc1`: the “Percent Effect” value is reported as 26.5%. The value for `CC(C)c1sc(Br)nc1C(=O)NCc1cccnc1` was 16.15%; that for `CN(C)CCNc1cc(-c2ccccc2C(N)=O)c2cc[nH]c2n1` was -19.65%; that for `COC(=O)C1CCN(C(=O)c2nnc3ccc(Cl)cc3n2)CC1` was 106.2%. For `CCc1cnc(N2C[C@H]3C[C@H](C(=O)N4CCOCC4)[C@@H](C2)O3)nc1.O=C(O)C(F)(F)F`, the “Percent Effect” value is listed as 10.32%.

Take `Cn1nnnc1SC1CCc2ccccc2NC1=O` (stereo not given): the “Percent Effect” value came to 4.345%. Regarding `CC(O)CNC(=O)c1nc(Cc2c(Cl)cccc2Cl)no1` (stereo not given), the “Percent Effect” value was 19.28%. For `COc1ccc(-n2cc(CCO)cn2)cc1C(N)=O` the value was -5.342%.

In the case of `O=C(NCCC1=CCCCC1)c1cc(-c2ccc(O)cc2)n[nH]1`, the “Percent Effect” value was determined as 22.09%.

In the case of `CS(=O)(=O)N[C@@H]1CN(C(=O)c2ccccn2)[C@@H]2CCCO[C@@H]21.O=C(O)C(F)(F)F`, the “Percent Effect” value is listed as 24.81%.

`COc1ccc(N2CCN(C(=O)Cn3nc(C)c(Cl)c3C)CC2)cc1`: the “Percent Effect” value is 54.85%.

The record behind these values is ChEMBL document CHEMBL3988442, “University of Dundee, Small-Polar-MMV Screening Library” (2021).
